The source of these data is PubChem BioAssay (EPA / NIEHS).

Results filed as inconclusive are left out. Calls of active or inactive are those of the source. The calls were made as follows: active = hit-call score of the fitted dose curve at least 0.9, where 1 is the maximum; inconclusive = response in the unintended direction; inactive = score below 0.9.

Sequence of Bile acid receptor (Homo sapiens) (Q96RI1 whole entry, looked up, the tested form may be a part): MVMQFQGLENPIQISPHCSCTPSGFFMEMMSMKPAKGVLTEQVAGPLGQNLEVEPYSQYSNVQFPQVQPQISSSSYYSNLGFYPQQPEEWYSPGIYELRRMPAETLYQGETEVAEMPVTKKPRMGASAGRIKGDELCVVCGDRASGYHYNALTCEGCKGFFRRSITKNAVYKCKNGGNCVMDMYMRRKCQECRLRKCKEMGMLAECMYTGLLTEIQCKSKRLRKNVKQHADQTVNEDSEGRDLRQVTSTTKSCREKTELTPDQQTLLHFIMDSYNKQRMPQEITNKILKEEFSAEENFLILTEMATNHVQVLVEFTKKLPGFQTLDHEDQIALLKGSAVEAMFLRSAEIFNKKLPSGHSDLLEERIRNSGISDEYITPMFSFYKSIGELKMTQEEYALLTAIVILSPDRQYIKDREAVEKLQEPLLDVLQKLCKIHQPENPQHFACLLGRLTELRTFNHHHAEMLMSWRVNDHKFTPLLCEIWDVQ
Sequence of Retinoic acid receptor RXR-alpha (Homo sapiens) (P19793 whole entry, looked up, the tested form may be a part): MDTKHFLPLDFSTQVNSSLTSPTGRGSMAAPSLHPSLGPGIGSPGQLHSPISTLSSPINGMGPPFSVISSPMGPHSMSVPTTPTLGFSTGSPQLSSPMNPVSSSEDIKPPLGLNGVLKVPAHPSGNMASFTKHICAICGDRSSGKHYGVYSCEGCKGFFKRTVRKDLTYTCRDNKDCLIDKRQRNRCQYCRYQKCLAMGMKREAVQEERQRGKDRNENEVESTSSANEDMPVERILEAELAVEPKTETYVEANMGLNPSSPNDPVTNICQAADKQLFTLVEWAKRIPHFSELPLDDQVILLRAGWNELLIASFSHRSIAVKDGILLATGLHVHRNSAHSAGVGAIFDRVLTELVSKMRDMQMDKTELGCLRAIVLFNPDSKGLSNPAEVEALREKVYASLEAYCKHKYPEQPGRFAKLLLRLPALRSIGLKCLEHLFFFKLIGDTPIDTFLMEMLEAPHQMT

The first test has as its target Bile acid receptor (Homo sapiens) (UniProt Q96RI1). Description: OT_FXR_FXRSRC1_0480: Odyssey Thera (OT) 8-hour HEK293T Protein-Complementation Assay for Farnesoid X receptor/SRC-1 Co-activator (AID 2283383). A digest of the protocol:
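HEK293T cells expressing FXR and SRC-1 fused to reporter fragments were dosed with compound for 8 h; fluorescence from the reconstituted reporter marked co-activator recruitment. Gain of signal was fitted against the DMSO baseline.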
For orientation: AC50 means the concentration giving half of the maximal activity seen. For the molecule `CC(C)=CC1C(C(=O)OCc2coc(Cc3ccccc3)c2)C1(C)C` (stereo unspecified), the AC50 is 39.6 µM (active). Take `CCNC(=O)NC(=O)C(C#N)=NOC`: the outcome was inactive. On to `CO/N=C(/C1=NOCCO1)c1ccccc1Oc1ncnc(Oc2ccccc2Cl)c1F`, for which the AC50 is 12.4 µM (active). For `O=P(O)(O)CCCl`, the molecule was called inactive. Still for that read-out and setting: with `CN=C=S` the entry was “inactive”; with `COCC(C)N(C(=O)CCl)c1c(C)csc1C` (stereo unspecified), “inactive”.

A further test shares this target. Kind of test: OT_FXR_FXRSRC1_1440: Odyssey Thera (OT) 24-hour HEK293T Protein-Complementation Assay for Farnesoid X receptor/SRC-1 Co-activator (AID 2283384). A digest of the protocol:
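HEK293T cells were dosed with compound and read 24 h later by fluorescence intensity from protein-fragment complementation reporting FXR/SRC-1 co-activator interaction. Gain of signal was fitted relative to DMSO negative control as baseline.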
Consider `CC(C)=CC1C(C(=O)OCc2coc(Cc3ccccc3)c2)C1(C)C` (stereo unspecified), for which the molecule was classed as inactive. Turning to `CCNC(=O)NC(=O)C(C#N)=NOC`, the AC50 was 23.1 µM (active). Still for that read-out and setting: with `CO/N=C(/C1=NOCCO1)c1ccccc1Oc1ncnc(Oc2ccccc2Cl)c1F` the figure was 12.7 µM (active). For the molecule `O=P(O)(O)CCCl`, the result was inactive. For `CN=C=S`, the result was inactive.

The next test has as its target Retinoic acid receptor RXR-alpha (Homo sapiens) (UniProt P19793). Kind of test: OT_NURR1_NURR1RXRa_0480: Odyssey Thera (OT) 8-hour HEK293T Protein Complementation Assay for Nurr1/retinoid X receptor (RXR) (AID 2283385). The gist of the method:
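HEK293T cells expressing Nurr1 and RXRα fused to reporter fragments were dosed with compound for 8 hours. Complex formation was read as fluorescence intensity and analysed as gain of signal against DMSO as baseline.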
For `N#Cc1c(Cl)cccc1Cl`, the result was inactive. The same measure, in the same setting: with `Cn1c(-c2ccccc2)cc(-c2ccccc2)[n+]1C` the entry was “inactive”; with `C=CCOC(=O)C(C)(C)OC(=O)c1cc(-n2c(=O)cc(C(F)(F)F)n(C)c2=O)ccc1Cl`, “inactive”; with `CC(C)=CC1C(C(=O)OCc2coc(Cc3ccccc3)c2)C1(C)C` (stereo unspecified), “inactive”.

Take `CCN(CC)c1nc(C)cc(OP(=S)(OC)OC)n1`: the molecule was called inactive.

In the case of `CCNC(=O)NC(=O)C(C#N)=NOC`, the molecule was classed as inactive. The same measure, in the same setting: with `CCOc1nc(C(Cl)(Cl)Cl)ns1` the entry was “inactive”; with `CO/N=C(/C1=NOCCO1)c1ccccc1Oc1ncnc(Oc2ccccc2Cl)c1F`, “inactive”; with `CCNP(=S)(OC)O/C(C)=C/C(=O)OC(C)C` (stereo unspecified), “inactive”. Consider `Cc1ccc(N=CN(C)C=Nc2ccc(C)cc2C)c(C)c1`, for which the AC50 was 50 µM (active). As to `CC1(C)CON(Cc2ccccc2Cl)C1=O`, the call was inactive. On the same count and under the same terms, with `CC(C)Oc1cccc(NC(=O)c2ccccc2C(F)(F)F)c1` the entry was “inactive”; with `O=C(Nc1ccccc1-c1ccc(Cl)cc1)c1cccnc1Cl`, “inactive”; with `C=C(C)CN(CC)c1c([N+](=O)[O-])cc(C(F)(F)F)cc1[N+](=O)[O-]`, “inactive”. Turning to `O=P(O)(O)CCCl`, the molecule was classed as inactive. Same read-out and setting: with `CC1(C)C(C=C(Cl)Cl)C1C(=O)OC(C#N)c1cccc(Oc2ccccc2)c1` (stereo unspecified) the entry was “inactive”. Still for that read-out and setting: with `CCCCC(C#N)(Cn1cncn1)c1ccc(Cl)cc1` (stereo unspecified) the entry was “inactive”; with `CN=C=S`, “inactive”. For the molecule `CNC(=O)N(C)c1nnc(C(C)(C)C)s1`, the result was inactive.

For `COCC(C)N(C(=O)CCl)c1c(C)csc1C` (stereo unspecified), the outcome was inactive. Same read-out and setting: with `CC(C)(C)C(=O)C(Oc1ccc(Cl)cc1)n1cncn1` (stereo unspecified) the entry was “inactive”; with `COP(=O)(OC)O/C(C)=C/C(=O)N(C)C`, “inactive”; with `N#CN=C1SCCN1Cc1ccc(Cl)nc1`, “inactive”. Still for that read-out and setting: with `CN/C(=N\[N+](=O)[O-])NCc1cnc(Cl)s1` the entry was “inactive”; with `Clc1nc(Cl)nc(Nc2ccccc2Cl)n1`, “inactive”.
